Assay outcomes from PubChem BioAssay.
KDM4E inh: qHTS Assay for Inhibitors of Human Jumonji Domain Containing 2E (JMJD2E); Potency, µM (series often up to 57.1 µM), for the others: at the top dose activity change, negative = inhibition, most hits filed as inhibitors; JMJD2E catalytic domain, FDH-coupled NADH fluorescence (FDH is formaldehyde dehydrogenase); AID 2147, 2009; Lysine-specific demethylase 4E (Homo sapiens), B2RXH2; hit rate 1.6% among 230,000; active means well fitted inhibition curve with a large enough effect, not every such curve was filed as active; inconclusive means small, poorly fitted or top-dose-only effect, or another doubt; inactive means no such curve, though single readings can be large or run the other way;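 further: 0% = wells with enzyme and -100% = buffer wells without enzyme; nearly all actives have a fitted effect of over 50% in size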
Target sequence (B2RXH2 1-337 limits assumed): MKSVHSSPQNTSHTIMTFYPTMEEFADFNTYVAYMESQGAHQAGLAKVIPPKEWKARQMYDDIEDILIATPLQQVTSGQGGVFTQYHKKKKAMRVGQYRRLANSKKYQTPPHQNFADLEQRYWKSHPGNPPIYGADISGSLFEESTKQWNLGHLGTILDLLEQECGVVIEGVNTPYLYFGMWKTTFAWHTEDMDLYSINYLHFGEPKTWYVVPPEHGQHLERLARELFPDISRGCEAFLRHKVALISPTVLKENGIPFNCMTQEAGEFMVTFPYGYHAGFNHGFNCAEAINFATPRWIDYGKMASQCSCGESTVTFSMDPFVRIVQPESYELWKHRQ
TR SRC2 fluor cs: Total Fluorescence Counterscreen for Inhibitors of the Interaction of Thyroid Hormone Receptor and Steroid Receptor Coregulator 2 | TRb/SRC2 Texas Red total fluorescence interference | Potency, µM (doses to about 106 µM), inactives show top-dose fluorescence change, negative = quenching | hit rate 0.29% among 280,000 | AID 1479, 2009; active means well fitted curve in either direction with a large enough effect; inconclusive means small, poorly fitted or top-dose-only effect
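Flags fluorescent or light-absorbing compounds by total fluorescence, S + 2P, at 555 nm excitation and 632 nm emission. Mixture: 20 nM Texas Red SRC2 peptide, 0.6 uM human TRb LBD, 1 uM T3, 5% DMSO; compound exposure 5 h at ambient temperature.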
TRb SRC2 PPI: qHTS for Inhibitors of the Interaction of Thyroid Hormone Receptor and Steroid Receptor Coregulator 2. Thyroid hormone receptor beta (Homo sapiens), P10828. TRbeta-SRC2 peptide binding, fluorescence polarization; receptor liganded with 1 µM T3. Potency, µM (titrated, usually from 106 µM), for inactives: at the top dose activity change, negative = inhibition, actives largely listed as inhibitors. hit rate 0.065% among 280,000. AID 1469, 2008;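 further: plate controls were bound peptide for no effect and peptide without receptor for full effect; nearly all actives have a fitted effect of over 50% in size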
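A fluorescence polarization screen tested compounds at multiple concentrations against complex formation between 0.6 uM TRb ligand-binding domain and 20 nM Texas Red SRC2 peptide, with 1 uM T3 present; readout after 5 hr.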
Tau FP inhib: qHTS for Inhibitors of Tau Fibril Formation, Fluorescence Polarization. K18 P301L tau heparin fibrillization, Alexa594 FP, 6 h. Potency, µM (titrated, usually from 57.7 µM), without a hit: at the highest dose activity, negative = inhibition, most hits filed as inhibitors. hit rate 0.39% among 280,000. AID 1468, 2008; further: nearly all actives have a fitted effect of over 55% in size
Target sequence (P10636 561-689 P618L limits assumed): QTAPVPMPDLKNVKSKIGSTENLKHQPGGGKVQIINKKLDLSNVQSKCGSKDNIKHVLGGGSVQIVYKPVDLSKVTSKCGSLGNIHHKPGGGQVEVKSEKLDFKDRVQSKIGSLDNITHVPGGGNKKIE
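Quantitative HTS format: compounds meet 15 uM recombinant K18 P301L tau and Alexa 594-tau tracer in 100 mM sodium acetate pH 7; 20 uM heparin triggers fibrillization at 37 C over 6 hr; FP gives the signal.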
Tau fluor cs: Counterscreen qHTS for Inhibitors of Tau Fibril Formation, Fluorescence Polarization; tau K18 P301L Alexa594 fluorescence, heparin fibrillization; Potency, µM (series often up to 57.7 µM), for inactives: at the highest dose activity change, negative = decrease; hit rate 0.93% among 280,000; further: nearly all actives have a fitted effect of over 55% in size
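Human tau K18 P301L (15 uM unlabeled, 0.24 uM Alexa 594-labeled) in 100 mM sodium acetate pH 7 with 20 uM heparin, 6 hr at 37 C. ThT 30 uM added, 1 hr ambient; Alexa 594 FP and total fluorescence read at 555/632 nm.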
Tau ThT inhib: qHTS for Inhibitors of Tau Fibril Formation, Thioflavin T Binding | Microtubule-associated protein tau (Homo sapiens), P10636 | AID 1460, 2008 | recombinant tau K18 P301L (four-repeat tau fragment), heparin-induced fibrillization, ThT fluorescence | Potency, µM (doses to about 57.4 µM), inactives show at the highest dose activity, negative = inhibition, hits mostly inhibitors | hit rate 2.1% among 270,000; further: nearly all actives have a fitted effect of over 55% in size
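Heparin-induced fibrillization of the P301L-mutant K18 repeat-domain fragment of human tau was followed by ThT binding in quantitative high-throughput format.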
Numbers without * were called inactive; ? = inconclusive; . = no result given; ! = not active in a repeat; [ ] = remark or other dose. In the library only some 3.5% were active in any assay of this set; here they are far more common. Unless noted, the call rests on the fitted dose curve; in most records, active means well fitted curve in the direction sought with a large enough effect; inconclusive means small, poorly fitted or top-dose-only effect, or another doubt; inactive means no such curve, though single readings can be large; an effect the other way counts as inactive or inconclusive. Unless noted, on the % scale 0 is the no-effect control and ±100 the full control effect; potency means the concentration at half of the fitted maximal effect.

SMILES	KDM4E inh	TR SRC2 fluor cs	TRb SRC2 PPI	Tau FP inhib	Tau fluor cs	Tau ThT inhib
O=c1[nH][nH]c(C(F)(F)F)c1C=Nc1ccccc1	-2%	-2%	-4%	0%	1%	1%
O=C(O)Cn1c(=S)sc2ccccc21	-5%	-2%	12%	-3%	2%	-2%
CCNc1sc(C(=O)c2cccs2)c(N)c1C#N	-20%	-5%	-2%	?	?	28µM*
COc1ccc(C(=O)NC(=O)NC2(C(Cl)(Cl)Cl)OCCO2)cc1	12%	-1%	-9%	5%	7%	3%
COc1ccc(N=Nc2ccc(N)nc2N)cc1	?	-7%	-7%	?	?	2.5µM*
Oc1cc(Br)ccc1C=Nc1ccc(N2CCCCC2)cc1	-12%	1%	6%	-8%	?	14µM*
CCOc1ccc(NCC2CCOC(C)(C)C2)cc1 (configuration not stated)	20µM*	1%	-11%	-5%	-16%	?
Cc1ccc(S(=O)(=O)c2nc(NCCN(C)C)sc2Cl)cc1	9%	2%	3%	-7%	-14%	-4%
COc1ccc(N2C=C3C(=O)C(C)(OC(=O)CCc4ccccc4)C(=O)C=C3C=C2c2ccc(C#N)cc2)cc1 (configuration not stated)	20µM*!	-4%[11.2 µM]	-5%[11.2 µM]	?	-9%[11.6 µM]	?
COc1ccc(/C=C2\CCCC(C(=O)C(F)(F)F)=C2O)cc1	-10%	-2%	-3%	-10%	-17%	?
CCOC(=O)c1cnn(-c2ncnc3c2oc2ccccc23)c1N	6%	-3%	-1%	-7%	-7%	?
Cc1ccc2cc(C=C(C#N)C#N)c(N3CCCCC3)nc2c1	-6%	1%	5%	?	-17%	25µM*
O=C(Nc1ccc(OC(F)(F)F)cc1)C(Cc1ccccc1)NS(=O)(=O)c1cccc2nsnc12 (configuration not stated)	.	0%	-5%	16µM*	?	5%
COC(=O)c1ccccc1NC(=O)CN(C)S(=O)(=O)c1ccc(OC)c(C)c1	5%	-5%	-7%	-5%	-20%	?
COc1ccc(/C=N/NC(=O)C[n+]2ccccc2)c(OC)c1	-3%	0%	-3%	4%	2%	-2%
O=C1NCCCC2c3c(cc(Br)c(O)c3Br)OC12N1CCOCC1 (configuration not stated)	?	-11%	-7%	?	-18%	?
Cc1ccc(C)c(OCC(O)CN2CCCCC2C)c1 (configuration not stated)	5%	-5%	4%	-1%	9%	7%
COc1ccc(C2=Nc3ccc(Br)cc3C(c3ccccc3)N2CC(=O)NN)cc1 (configuration not stated)	?	1%	-9%	8%	-5%	-11%
CCOCCCNC(=O)C1CCN(c2nn3cc(-c4ccc(F)cc4)nc3s2)CC1	.	9%	2%	5%	-6%	?
COc1ccc2c(c1)n([O-])c1c([n+]2=O)CCC1	?	-7%	0%	9%	-12%	-16%
O=C1N=C(O)CN1/N=C\c1ccc(-c2ccc([N+](=O)[O-])cc2)o1	14%	-4%	-2%	3%	-10%	14µM*
COc1ccc(Nc2cc(C)c3cc(NC(=O)c4cc(OC)cc(OC)c4)ccc3n2)cc1	.	-9%	8%	?	13µM*[quencher]	11µM*
COc1ccc(-c2noc(-c3ccc(N4CCCCC4)c([N+](=O)[O-])c3)n2)cc1	.	-1%	2%	-9%	-4%	9%
CC(Oc1ccc(O)cc1)(P(=O)(O)O)P(=O)(O)O	1.6µM*	2%	6%	1%	-7%	-8%
COc1ccccc1Nc1nc(-c2sc(NC(=O)c3cccc(Cl)c3)nc2C)cs1	?	2%	0%	?	?	?
SMILES	KDM4E inh	TR SRC2 fluor cs	TRb SRC2 PPI	Tau FP inhib	Tau fluor cs	Tau ThT inhib
Fc1ccc(CNC(=S)Nc2cccc(C(F)(F)F)c2)cc1	-5%	-4%	-3%	0%	-10%	-4%
CCS(=O)(=O)C1=NN2C(=N)/C(=C\c3ccc(SCc4ccco4)o3)C(=O)N=C2S1	?	-2%	3%	-21%	?	14µM*
CCn1c(O)c(C=Nc2ccccc2)sc1=S	-28%	19%	5%	3%	?	?
CCOc1ccc2nc(NC(=O)Nc3cccs3)sc2c1	2%	-4%	12%	?	14µM*[quencher]	?
Cc1cccc(C(=O)Nc2cccc(C(=O)N3CCOCC3)c2)c1	7%	-3%	1%	0%	-1%	0%
COc1ccccc1NS(=O)(=O)c1cccc(-n2c(O)c(C=Nc3ccccc3C(=O)O)c3ccccc3c2=O)c1	-13%	-9%	4%	-17%	?	16µM*
Cc1nn(-c2ccccc2)c(N2CCCC2)c1/C=C1\N=C(c2ccc(OC(C)C)cc2)OC1=O	-6%	-18%	-2%	10%	-21%	10µM*
Oc1c(CN2CCCCC2)cc(COCc2ccccc2)c2cccnc12	-3%	1%	10%	9%	5%	6%
Oc1ccc2ccccc2c1CN1CCCC1	32µM*	-4%	-2%	8%	?	?
O=C1CSC(=S)N1/N=C/c1ccc(O)c(O)c1O	2.2µM*	-16%	12%	7.1µM*	?	3.5µM*
